Test results as given in PubChem BioAssay (EPA / NIEHS).
Records with an inconclusive call do not appear. The source holds several records for some structures; these can differ, active in one and inactive in another. Calls of active or inactive are those of the source. The calls were made as follows, unless noted: active = hit-call score of the fitted dose curve at least 0.9, where 1 is the maximum; inactive = score below 0.9.

Tests used:
[1] = read-out: Interleukin-8 (IL8), CXCL8 (gene 3576); assay: BSK_3C_IL8: BioMAP Diversity Plus: 3C Assay for Interleukin-8 (IL8) Biomarker Activity (AID 2283020); settings: primary human endothelial cells (HUVEC); actives raise or lower the signal
Procedure, shortened: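 Primary human umbilical vein endothelial cells (3C system) were exposed to test chemical for 24 h, then IL-8 was quantified by ELISA. Responses were fitted bidirectionally against DMSO vehicle as baseline.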

[2] = read-out: Monokine induced gamma interferon (MIG), CXCL9 (gene 4283); assay: BSK_3C_MIG: BioMAP Diversity Plus: 3C Assay for Monokine induced gamma interferon (MIG) Biomarker Activity (AID 2283021); settings: primary human endothelial cells (HUVEC); actives raise or lower the signal;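 as to AC50: MIG protein level measured by immunoassay in the treated endothelial cultures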
Procedure, shortened: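 Primary human umbilical vein endothelial cells in the 3C system were exposed to chemical for 24 h, after which MIG was quantified by ELISA. Activity was fitted bidirectionally against DMSO as negative control and baseline.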

[3] = target: human Vitamin D Receptor (VDR), VDR (gene 7421) (UniProt P11473); assay: ATG_VDR_TRANS: Attagene TRANS-FACTORIAL HepG2 Assay for human Vitamin D Receptor (VDR) (AID 2283022; active = hit-call score of the fitted dose curve at least 0.9, where 1 is the maximum)
Procedure, shortened: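 HepG2 cells were transiently transfected with GAL4-UAS reporter units and a chimeric VDR-Gal4 construct, then dosed for 24 hours. Reporter mRNA was quantified by RT-PCR, fluorescent labeling, HpaI digestion and capillary electrophoresis; gain of signal analysed vs DMSO.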

[4] = BSK_3C_SRB: Viability Assessment in the BioMAP Diversity Plus: 3C Assay (AID 2283023); settings: primary human endothelial cells (HUVEC);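 also: fitted both ways against DMSO so a hit may be signal rise or drop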
Procedure, shortened: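 Human umbilical vein endothelial cells in the 3C system, treated 24 h. Total protein measured by 0.1% sulforhodamine B staining after 10% TCA fixation, read at 560 nm; bidirectional fit versus DMSO.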

[5] = read-out: Matrix Metallopeptidase 1 (MMP1), MMP1 (gene 4312); assay: BSK_BE3C_MMP1: BioMAP Diversity Plus: BE3C Assay for Matrix Metallopeptidase 1 (MMP1) Biomarker Activity (AID 2283024); settings: primary human bronchial epithelial cells; actives raise or lower the signal
Procedure, shortened: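 Primary human bronchial epithelial cells were dosed with test chemicals, and MMP1 levels were measured by ELISA 24 h later. Data were fitted bidirectionally against DMSO as the negative control and activity baseline.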

[6] = BSK_3C_Vis: BioMAP Diversity Plus: 3C Assay for Morphology Visualization (AID 2283025); settings: primary human endothelial cells (HUVEC);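 also: fitted both ways so gain or loss versus DMSO counts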
Procedure, shortened: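 Human umbilical vein endothelial cells in the 3C system were imaged by light microscopy 24 h after chemical dosing to record cell morphology. Activity was fitted bidirectionally against DMSO as negative control and baseline; the endpoint serves as a background control.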

[7] = read-out: Pselectin, SELP (gene 6403); assay: BSK_4H_Pselectin: BioMAP Diversity Plus: 4H Assay for Pselectin Biomarker Activity (AID 2283026); settings: primary human endothelial cells (HUVEC); actives raise or lower the signal
Procedure, shortened: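 Primary human umbilical vein endothelial cells were exposed to test chemical for 24 h, then cell-surface P-selectin was quantified by ELISA. Activity was fitted bidirectionally against DMSO as negative control and baseline.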

[8] = BSK_4H_SRB: Viability Assessment in the BioMAP Diversity Plus: 4H Assay (AID 2283027); settings: primary human endothelial cells (HUVEC);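 also: cells exposed to compound for 24 h before staining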;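 as to AC50: curves fitted both ways versus DMSO so AC50 may be loss or gain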
Procedure, shortened: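 Human umbilical vein endothelial cells were dosed with chemical and, after 24 h, fixed with 10% TCA, stained with 0.1% sulforhodamine B, and read at 560 nm to give total protein as a cytotoxicity measure. Bidirectional fitting relative to DMSO control.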

[9] = BSK_BE3C_SRB: Viability Assessment in the BioMAP Diversity Plus: BE3C Assay (AID 2283028); settings: primary human bronchial epithelial cells;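 as to AC50: fitted both ways so AC50 may mark signal gain or loss versus DMSO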
Procedure, shortened: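 Human bronchial epithelial primary cells in confluent culture, 24 h after chemical dosing; total protein by 0.1% SRB staining after 10% TCA fixation, read at 560 nm. Bidirectional fitting versus DMSO baseline.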

[10] = read-out: Thrombomodulin, THBD (gene 7056); assay: BSK_3C_Thrombomodulin: BioMAP Diversity Plus: 3C Assay for Thrombomodulin Biomarker Activity (AID 2283029); settings: primary human endothelial cells (HUVEC); actives raise or lower the signal
Procedure, shortened: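 Primary human umbilical vein endothelial cells (3C system) were exposed to chemical for 24 h, then thrombomodulin levels were measured by ELISA. Activity was fitted bidirectionally against the DMSO negative control as baseline.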

[11] = read-out: Urokinase-type plasminogen activator receptor (uPAR), PLAUR (gene 5329); assay: BSK_4H_uPAR: BioMAP Diversity Plus: 4H Assay for Urokinase-type plasminogen activator receptor (uPAR) Biomarker Activity (AID 2283030); settings: primary human endothelial cells (HUVEC); actives raise or lower the signal
Procedure, shortened: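 Human umbilical vein endothelial cells in the 4H system, 24 h after chemical dosing. Cell-surface uPAR measured by ELISA, fitted in both directions versus DMSO; cytotoxicity checked by SRB total protein in parallel cultures.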

[12] = read-out: Vascular endothelial growth factor receptor 2 (Homo sapiens) (UniProt P35968); assay: BSK_4H_VEGFRII: BioMAP Diversity Plus: 4H Assay for Vascular endothelial growth factor receptor 2 (VEGFR2) Biomarker Activity (AID 2283031); settings: primary human endothelial cells (HUVEC); actives raise or lower the signal;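 as to AC50: cell-surface VEGFR2 protein level quantified by ELISA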
Procedure, shortened: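 Primary human umbilical vein endothelial cells (4H system), 24 h exposure; cell-surface VEGFR2 measured by ELISA. Bidirectional fitting versus DMSO; cytotoxicity checked in parallel by SRB total-protein staining.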

[13] = read-out: Human Leukocyte Antigen - DR isotype (HLADR), HLA-DRA (gene 3122); assay: BSK_BE3C_HLADR: BioMAP Diversity Plus: BE3C Assay for Human Leukocyte Antigen - DR isotype (HLADR) Biomarker Activity (AID 2283032); settings: primary human bronchial epithelial cells; actives raise or lower the signal
Procedure, shortened: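 Human primary bronchial epithelial cells in the BE3C system were exposed to chemicals for 24 h, after which HLA-DR levels were quantified by ELISA. Activity was fitted bidirectionally, gain or loss of signal, against DMSO as negative control and baseline.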

[14] = read-out: Vascular cell adhesion molecule 1 (VCAM1), VCAM1 (gene 7412); assay: BSK_4H_VCAM1: BioMAP Diversity Plus: 4H Assay for Vascular cell adhesion molecule 1 (VCAM1) Biomarker Activity (AID 2283033); settings: primary human endothelial cells (HUVEC); actives raise or lower the signal
Procedure, shortened: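 Primary human umbilical vein endothelial cells were exposed to chemicals for 24 h, after which VCAM-1 was quantified by ELISA. Responses were fitted bidirectionally against DMSO as negative control and activity baseline.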

[15] = read-out: Interferon-gamma inducible Protein 10 (IP10), CXCL10 (gene 3627); assay: BSK_BE3C_IP10: BioMAP Diversity Plus: BE3C Assay for Interferon-gamma inducible Protein 10 (IP10) Biomarker Activity (AID 2283034); settings: primary human bronchial epithelial cells; actives raise or lower the signal
Procedure, shortened: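 Human primary bronchial epithelial cells were exposed to chemicals for 24 hours, after which IP-10 levels were measured by ELISA. Data were fitted bidirectionally against DMSO, which served as the negative control and activity baseline.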

[16] = read-out: Monokine induced gamma interferon (MIG), CXCL9 (gene 4283); assay: BSK_BE3C_MIG: BioMAP Diversity Plus: BE3C Assay for Monokine induced gamma interferon (MIG) Biomarker Activity (AID 2283035); settings: primary human bronchial epithelial cells; actives raise or lower the signal
Procedure, shortened: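 ELISA read-out of MIG in human lung bronchial epithelial primary cultures, 24 h post-dosing. Bidirectional curve fit vs DMSO baseline.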

[17] = read-out: Transforming growth factor beta 1 (TGFb1), TGFB1 (gene 7040); assay: BSK_BE3C_TGFb1: BioMAP Diversity Plus: BE3C Assay for Transforming growth factor beta 1 (TGFb1) Biomarker Activity (AID 2283036); settings: primary human bronchial epithelial cells; actives raise or lower the signal
Procedure, shortened: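 Human primary bronchial epithelial cells (BE3C system) were dosed with chemical and TGF-b1 levels measured by ELISA at 24 h. Activity was fitted bidirectionally relative to DMSO negative control as baseline.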

[18] = read-out: Plasminogen activator inhibitor-1 (PAI1), SERPINE1 (gene 5054); assay: BSK_BE3C_PAI1: BioMAP Diversity Plus: BE3C Assay for Plasminogen activator inhibitor-1 (PAI1) Biomarker Activity (AID 2283037); settings: primary human bronchial epithelial cells; actives raise or lower the signal
Procedure, shortened: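 Human primary bronchial epithelial cells were exposed to chemical for 24 h, then PAI-1 was quantified by ELISA. Activity was fitted bidirectionally relative to the DMSO negative control baseline.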

[19] = read-out: urokinase plasminogen activator (uPA), PLAU (gene 5328); assay: BSK_BE3C_uPA: BioMAP Diversity Plus: BE3C Assay for urokinase plasminogen activator (uPA) Biomarker Activity (AID 2283038); settings: primary human bronchial epithelial cells; actives raise or lower the signal
Procedure, shortened: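 Primary human bronchial epithelial cells, uPA measured by ELISA 24 h after dosing. Bidirectional change relative to DMSO; cytotoxicity checked in parallel cultures by sulforhodamine B total-protein staining.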

[20] = read-out: Urokinase-type plasminogen activator receptor (uPAR), PLAUR (gene 5329); assay: BSK_BE3C_uPAR: BioMAP Diversity Plus: BE3C Assay for Urokinase-type plasminogen activator receptor (uPAR) Biomarker Activity (AID 2283039); settings: primary human bronchial epithelial cells; actives raise or lower the signal
Procedure, shortened: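 Primary human bronchial epithelial cells were dosed with chemical and harvested 24 h later; uPAR was quantified by ELISA. Activity was fitted bidirectionally against DMSO as negative control and baseline.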

Measured: AC50

human Vitamin D Receptor (VDR), VDR (gene 7421), sequence (P11473 whole entry, looked up, the tested form may be a part): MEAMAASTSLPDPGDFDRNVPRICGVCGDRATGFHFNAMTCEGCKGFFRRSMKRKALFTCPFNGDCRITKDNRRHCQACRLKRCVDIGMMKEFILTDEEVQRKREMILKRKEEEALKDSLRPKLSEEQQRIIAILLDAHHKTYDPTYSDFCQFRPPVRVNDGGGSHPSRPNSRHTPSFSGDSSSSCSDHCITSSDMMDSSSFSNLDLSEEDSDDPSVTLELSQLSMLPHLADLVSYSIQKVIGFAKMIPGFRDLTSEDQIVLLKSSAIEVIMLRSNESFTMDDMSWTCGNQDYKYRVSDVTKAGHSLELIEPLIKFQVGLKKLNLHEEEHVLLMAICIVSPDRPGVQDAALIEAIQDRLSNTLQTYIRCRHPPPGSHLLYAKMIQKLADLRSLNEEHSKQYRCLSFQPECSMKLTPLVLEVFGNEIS

CCCCCCCC(=O)O
inactive: all assays above

COCC(C)O (stereo unspecified)
inactive: all assays above

OC1CCC(C2CCCCC2)CC1 (stereo unspecified)
inactive: all assays above

CC(C)(C)CC(C)(C)c1ccc(O)c(-n2nc3ccccc3n2)c1
inactive: all assays above

CN1CCC[C@H]1c1cccnc1
inactive: all assays above

Oc1cc2ccccc2c2ccccc12
active: [1] 9.59 µM | [2] 11.3 µM | [4] 15.4 µM | [5] 27.9 µM | [6] 13.3 µM | [7] 9.99 µM | [8] 16.6 µM | [9] 28.8 µM | [10] 9.55 µM | [11] 13.2 µM | [12] 30.1 µM | [13] 13.8 µM | [14] 8.16 µM | [15] 13 µM | [16] 28.8 µM | [17] 13.9 µM | [18] 24.9 µM | [19] 13.9 µM | [20] 27.6 µM
inactive: [3]

CCCCCCCCCCCCCCCS(=O)(=O)Oc1ccccc1
inactive: all assays above

Oc1cccc(O)c1
inactive: all assays above

C=C(C)C(=O)OCCC(F)(F)C(F)(F)C(F)(F)C(F)(F)C(F)(F)C(F)(F)F
inactive: [1] | [2] | [3] | [4] | [5] | [6] | [7] | [8] | [9] | [10] | [11] | [12] | [13] | [14] | [15] | [16] | [17] | [18] | [19] | [20]
active: [8] 20 µM

ClC1=C(Cl)C(Cl)(Cl)C(Cl)=C1Cl
active: [1] 9.46 µM | [2] 10.5 µM | [4] 5.75 µM | [5] 10.7 µM | [6] 7.95 µM | [7] 5.42 µM | [8] 6.82 µM | [9] 6.99 µM | [10] 10.3 µM | [11] 5.91 µM | [13] 6.39 µM | [14] 6.5 µM | [15] 6.61 µM | [16] 10.1 µM | [17] 5.53 µM | [18] 5.25 µM | [19] 7.28 µM | [20] 8.37 µM
inactive: [3] | [12]

CCCCC(CC)COC(=O)CCCCC(=O)OCc1ccccc1 (stereo unspecified)
inactive: all assays above
